Measurements as given in PubChem BioAssay AID1159580 (chemical genetic matrix, 2015).
The whole screen tested about 5,500 compounds, of which about 2,000 (36%) were called active. Another 18% or so got no clear call; they are omitted. Rule as the data show it: active = normalized growth mostly below about 0.91 (no sharp cut-off); inconclusive = no clear call, values can overlap the other calls; inactive = mostly above about 0.92. The list shows a part of the results.

Test: chemical genetic growth profiling, strain panel (AID 1159580);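 also: tested at 20 µM; growth read once vehicle control cultures reached saturation at 30 °C; 1 = growth at the plate median or of vehicle wells; lower values mean less growth of the strain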
Conditions: growth OD

Measured: normalized growth

COc1ccc2c(c1)c(CC(=O)OCC(=O)O)c(C)n2C(=O)c1ccc(Cl)cc1
inactive: S. cerevisiae deletion strains, locus YJR075W, strain HOC1, active compounds read low 1.03 | S. cerevisiae deletion strains, locus YKL009W, strain mrt4, active compounds read low 0.951 | S. cerevisiae deletion strains, locus YKL068W, active compounds read low 1.01 | S. cerevisiae deletion strains, locus YKL085W, strain MDH1 (second series), active compounds read low 0.984 | S. cerevisiae deletion strains, locus YKL085W, strain MDH1, active compounds read low 0.984 | S. cerevisiae deletion strains, locus YKL160W, strain elf1, active compounds read low 0.99 | S. cerevisiae deletion strains, locus YKL190W, strain CNB1, active compounds read low 1.01 | S. cerevisiae deletion strains, locus YKR001C, strain vps1, active compounds read low 1.02 | S. cerevisiae deletion strains, locus YKR026C, strain gcn3, active compounds read low 0.991 | S. cerevisiae deletion strains, locus YKR091W, strain srl3, active compounds read low 1 | S. cerevisiae deletion strains, locus YLL001W, strain dnm1, active compounds read low 0.958 | S. cerevisiae deletion strains, locus YLL026W, active compounds read low 0.997 | S. cerevisiae deletion strains, locus YLL041C, strain sdh2, active compounds read low 0.995 | S. cerevisiae deletion strains, locus YLR027C, strain aat2, active compounds read low 0.971 | S. cerevisiae deletion strains, locus YLR039C, strain RIC1, active compounds read low 1.03 | S. cerevisiae deletion strains, locus YLR058C, strain SHM2, active compounds read low 1.02 | S. cerevisiae deletion strains, locus YLR102C, strain apc9, active compounds read low 1.01 | S. cerevisiae deletion strains, locus YLR113W, strain HOG1, active compounds read low 0.991 | S. cerevisiae deletion strains, locus YLR221C, strain rsa3, active compounds read low 0.998 | S. cerevisiae deletion strains, locus YLR258W, strain gsy2, active compounds read low 1 | S. cerevisiae deletion strains, locus YLR262C, strain YPT6 (second series), active compounds read low 0.99 | S. cerevisiae deletion strains, locus YLR262C, strain YPT6, active compounds read low 1.03 | S. cerevisiae deletion strains, locus YLR268W, strain sec22, active compounds read low 1.06 | S. cerevisiae deletion strains, locus YLR320W, strain mms22, active compounds read low 1.01 | S. cerevisiae deletion strains, locus YLR330W, strain CHS5, active compounds read low 1.01 | S. cerevisiae deletion strains, locus YLR342W, strain FKS1 (second series), active compounds read low 1.02 | S. cerevisiae deletion strains, locus YLR342W, strain FKS1, active compounds read low 0.971 | S. cerevisiae deletion strains, locus YLR357W, strain rsc2, active compounds read low 0.946 | S. cerevisiae deletion strains, locus YLR370C, strain arc18, active compounds read low 0.983 | S. cerevisiae deletion strains, locus YLR371W, strain rom2, active compounds read low 1.02 | S. cerevisiae deletion strains, locus YLR384C, strain iki3, active compounds read low 0.982 | S. cerevisiae deletion strains, locus YLR418C, strain cdc73, active compounds read low 1.03 | S. cerevisiae deletion strains, locus YML016C, strain PPZ1, active compounds read low 1 | S. cerevisiae deletion strains, locus YML032C, strain rad52, active compounds read low 1.02 | S. cerevisiae deletion strains, locus YML120C, strain ndi1, active compounds read low 0.982 | S. cerevisiae deletion strains, locus YML124C, strain tub3, active compounds read low 1.02 | S. cerevisiae deletion strains, locus YMR058W, strain fet3, active compounds read low 0.995 | S. cerevisiae deletion strains, locus YMR078C, strain ctf18, active compounds read low 1.01 | S. cerevisiae deletion strains, locus YMR125W, strain sto1, active compounds read low 1 | S. cerevisiae deletion strains, locus YMR129W, active compounds read low 1.01 | S. cerevisiae deletion strains, locus YMR205C, strain PFK2, active compounds read low 0.976 | S. cerevisiae deletion strains, locus YMR223W, strain ubp8, active compounds read low 1.02 | S. cerevisiae deletion strains, locus YMR231W, strain pep5, active compounds read low 0.991 | S. cerevisiae deletion strains, locus YMR263W, strain SAP30, active compounds read low 1.02 | S. cerevisiae deletion strains, locus YMR307W, strain GAS1, active compounds read low 1.04 | S. cerevisiae deletion strains, locus YNL067W, strain RPL9B, active compounds read low 1.03 | S. cerevisiae deletion strains, locus YNL071W, strain lat1, active compounds read low 1.01 | S. cerevisiae deletion strains, locus YNL128W, strain TEP1, active compounds read low 1.02 | S. cerevisiae deletion strains, locus YNL153C, strain GIM3, active compounds read low 1.02 | S. cerevisiae deletion strains, locus YNL183C, strain NPR1, active compounds read low 0.868 | S. cerevisiae deletion strains, locus YNL209W, strain ssb2, active compounds read low 1.01 | S. cerevisiae deletion strains, locus YNL233W, strain BNI4, active compounds read low 1.02 | S. cerevisiae deletion strains, locus YNL248C, strain rpa49, active compounds read low 1.03 | S. cerevisiae deletion strains, locus YNL250W, strain rad50, active compounds read low 1.02 | S. cerevisiae deletion strains, locus YNL271C, strain bni1, active compounds read low 1.02 | S. cerevisiae deletion strains, locus YNL298W, strain CLA4, active compounds read low 0.998 | S. cerevisiae deletion strains, locus YNL307C, strain MCK1, active compounds read low 1.02 | S. cerevisiae deletion strains, locus YNL322C, strain KRE1 (second series), active compounds read low 1.01 | S. cerevisiae deletion strains, locus YNL322C, strain KRE1, active compounds read low 1.01 | S. cerevisiae deletion strains, locus YNR049C, strain mso1, active compounds read low 0.995 | S. cerevisiae deletion strains, locus YNR052C, strain pop2, active compounds read low 1 | S. cerevisiae deletion strains, locus YOL006C, strain TOP1, active compounds read low 1.11 | S. cerevisiae deletion strains, locus YOL012C, strain htz1 0.843 | S. cerevisiae deletion strains, locus YOL147C, strain pex11, active compounds read low 1.02 | S. cerevisiae deletion strains, locus YOR001W, strain rrp6, active compounds read low 0.969 | S. cerevisiae deletion strains, locus YOR061W, strain CKA2, active compounds read low 1.01 | S. cerevisiae deletion strains, locus YOR069W, strain VPS5, active compounds read low 1.01 | S. cerevisiae deletion strains, locus YOR070C, strain gyp1, active compounds read low 1.01 | S. cerevisiae deletion strains, locus YOR080W, strain dia2, active compounds read low 0.976 | S. cerevisiae deletion strains, locus YOR083W, strain WHI5, active compounds read low 0.951 | S. cerevisiae deletion strains, locus YOR106W, strain vam3, active compounds read low 0.975 | S. cerevisiae deletion strains, locus YOR136W, strain idh2, active compounds read low 1.02 | S. cerevisiae deletion strains, locus YOR144C, strain elg1, active compounds read low 1.02 | S. cerevisiae deletion strains, locus YOR184W, strain ser1, active compounds read low 1.02 | S. cerevisiae deletion strains, locus YOR231W, strain MKK1, active compounds read low 0.97 | S. cerevisiae deletion strains, locus YOR265W, strain rbl2, active compounds read low 1 | S. cerevisiae deletion strains, locus YOR270C, strain vph1, active compounds read low 1 | S. cerevisiae deletion strains, locus YOR290C, strain snf2, active compounds read low 1.02 | S. cerevisiae deletion strains, locus YOR316C, strain cot1, active compounds read low 1.02 | S. cerevisiae deletion strains, locus YPL051W, strain arl3, active compounds read low 0.998 | S. cerevisiae deletion strains, locus YPL055C, strain LGE1, active compounds read low 1.02 | S. cerevisiae deletion strains, locus YPL078C, strain atp4, active compounds read low 0.986 | S. cerevisiae deletion strains, locus YPL106C, strain sse1, active compounds read low 1.02 | S. cerevisiae deletion strains, locus YPL240C, strain hsp82, active compounds read low 0.982 | S. cerevisiae deletion strains, locus YPL241C, strain CIN2, active compounds read low 1 | S. cerevisiae deletion strains, locus YPL256C, strain CLN2, active compounds read low 0.963 | S. cerevisiae deletion strains, locus YPR119W, strain clb2, active compounds read low 1.01 | S. cerevisiae deletion strains, locus YPR141C, strain kar3, active compounds read low 1.02 | S. cerevisiae deletion strains, locus YPR163C, strain tif3, active compounds read low 1.02 | S. cerevisiae deletion strains, locus YPR167C, strain met16, active compounds read low 1.01 | S. cerevisiae deletion strains, strain wtn01, active compounds read low 1.02 | S. cerevisiae strains, strain wild type, active compounds read low 1.01
